Experimental data from PubChem BioAssay (NCI).
Values joined by “and” are separate entries in the source; they are usually repeats but may differ in a detail not shown here. Equal values may be shown once. Compounds without any hit were thinned out: in the full panel of roughly 83,000, 20% have a hit.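 Method: cells in 96-well plates; compound added at one concentration; 48 h incubation; percent growth measured; values under 10 scored active.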

Assays:
Test in all cases: NCI-60 one-dose screen, 48 h (100 = growth as untreated, 0 = no growth, -100 = all killed)
[1] = test system: DU-145 prostate
[2] = test system: K-562 leukemia
[3] = test system: MALME-3M melanoma
[4] = test system: MDA-MB-231 breast
[5] = test system: RXF 393 renal
[6] = test system: SF-268 CNS
[7] = test system: SF-295 CNS
[8] = test system: SF-539 CNS
[9] = test system: UACC-257 melanoma

Measured: growth

O=C(O)Cc1cc(=O)[nH]n(-c2ccccc2)c1=O
inactive: [1]; 10 µM unless noted 115% | [2]; 10 µM unless noted 100% | [3]; 10 µM unless noted 113% | [4]; 10 µM unless noted 101% | [5]; 10 µM unless noted 109% | [6]; 10 µM unless noted 96.8% | [7]; 10 µM unless noted 97.4% | [8]; 10 µM unless noted 99.1% | [9]; 10 µM unless noted 98.2%

Cn1c(N)c(N=O)c(=O)n(C)c1=O
inactive: [1]; 10 µM unless noted 108% and 102% | [2]; 10 µM unless noted 86.8% and 108% | [3]; 10 µM unless noted 115% and 90.9% | [4]; 10 µM unless noted 108% and 98.7% | [5]; 10 µM unless noted 170% and 109% | [6]; 10 µM unless noted 94.6% and 90.7% | [7]; 10 µM unless noted 105% and 103% | [8]; 10 µM unless noted 107% and 100% | [9]; 10 µM unless noted 101%

CS/C(=C\c1ccc(C(=O)c2ccc(C)cc2)n1C)S(C)=O (stereo unspecified)
inactive: [1]; 10 µM 110% | [1]; 100 µM 88.1% | [2]; 10 µM 44.4% | [2]; 100 µM 26.3% | [3]; 10 µM 95% | [3]; 100 µM 69.3% | [4]; 10 µM 89.6% | [4]; 100 µM 85.6% | [5]; 10 µM 101% | [5]; 100 µM 73.2% | [6]; 10 µM 112% | [6]; 100 µM 93.2% | [7]; 10 µM 60.7% | [7]; 100 µM 62.2% | [8]; 10 µM 91.3% | [8]; 100 µM 80.4% | [9]; 10 µM unless noted 64.6% [100 µM]

CCC(=O)Oc1ccc(OCc2ccccc2)cc1
inactive: [1]; 10 µM unless noted 96.9% and 88.9% | [2]; 10 µM unless noted 86% and 88.4% | [3]; 10 µM unless noted 107% and 86.6% | [4]; 10 µM unless noted 60.1% and 68.4% | [5]; 10 µM unless noted 94% and 100% | [6]; 10 µM unless noted 75% and 85.5% | [7]; 10 µM unless noted 95.4% and 75.9% | [8]; 10 µM unless noted 56.2% and 65.3% | [9]; 10 µM unless noted 130% and 108%

S=c1nc[nH]c2nc[nH]c12
inactive: [1]; 10 µM 44.3% | [1]; 50 µM 25.3% | [2]; 10 µM unless noted 11.9% [50 µM] | [3]; 10 µM 50.1% | [3]; 50 µM 17.4% | [4]; 10 µM 42.9% | [4]; 50 µM 40.2% | [5]; 10 µM 62.8% | [5]; 50 µM 59.7% | [6]; 10 µM 39.2% | [6]; 50 µM 24.7% | [7]; 10 µM 11.4% | [7]; 50 µM 18.1% | [8]; 10 µM 31.2% | [8]; 50 µM 14.4% | [9]; 10 µM 44.2% | [9]; 50 µM 29.7%

CC(=O)/C(N=Nc1ccc(S(=O)(=O)c2ccc(N=N/C(C(C)=O)=C(/C)O)cc2)cc1)=C(\C)O
inactive: [1]; 10 µM unless noted 104% | [2]; 10 µM unless noted 111% | [3]; 10 µM unless noted 106% | [4]; 10 µM unless noted 113% | [5]; 10 µM unless noted 165% | [6]; 10 µM unless noted 101% | [7]; 10 µM unless noted 118% | [8]; 10 µM unless noted 112% | [9]; 10 µM unless noted 109%

O=C(OCc1ccccc1)c1ccccc1
inactive: [1]; 10 µM unless noted 118% and 101% | [2]; 10 µM unless noted 104% | [3]; 10 µM unless noted 109% and 102% | [4]; 10 µM unless noted 88.2% and 102% | [5]; 10 µM unless noted 91.4% | [6]; 10 µM unless noted 114% and 99.1% | [7]; 10 µM unless noted 108% and 103% | [8]; 10 µM unless noted 107% and 94.9% | [9]; 10 µM unless noted 95.6% and 85%

CCC(C)NC(=O)c1ccccc1C (stereo unspecified)
inactive: [1]; 10 µM unless noted 106% | [2]; 10 µM unless noted 129% | [3]; 10 µM unless noted 77.7% | [4]; 10 µM unless noted 104% | [5]; 10 µM unless noted 96% | [6]; 10 µM unless noted 101% | [7]; 10 µM unless noted 100% | [8]; 10 µM unless noted 96.6% | [9]; 10 µM unless noted 100%

C(=N\OCCc1ccccc1)/c1ccccn1
inactive: [1]; 10 µM unless noted 111% and 106% | [2]; 10 µM unless noted 115% | [3]; 10 µM unless noted 153% and 95.9% | [4]; 10 µM unless noted 124% and 112% | [5]; 10 µM unless noted 116% and 119% | [6]; 10 µM unless noted 107% and 105% | [7]; 10 µM unless noted 96.6% | [8]; 10 µM unless noted 104% and 93.6% | [9]; 10 µM unless noted 109% and 104%

NCCSSC/C=C\CSSCCN
inactive: [1]; 10 µM unless noted 104% | [2]; 10 µM unless noted 95.7% | [3]; 10 µM unless noted 103% | [4]; 10 µM unless noted 100% | [5]; 10 µM unless noted 102% | [6]; 10 µM unless noted 99.5% | [7]; 10 µM unless noted 104% | [8]; 10 µM unless noted 109% | [9]; 10 µM unless noted 91.3%
